Test [1] concerns the target ATP-dependent 6-phosphofructokinase (Trypanosoma brucei brucei) (UniProt O15648). In words: qHTS Assay to Find Inhibitors of T. brucei phosphofructokinase: hit validation (AID 492961). Note: potency is the fitted concentration of half-maximal effect. The procedure, abridged: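 ADP-Glo luminescence read-out of ADP formed by 1.25 nM PFK from 0.1 mM ATP and 0.5 mM F6P (TEA pH 8.0, 45 min, RT). Compounds titrated; activity normalized to no-enzyme and full-enzyme controls.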

Test [2] is described as follows: Quantitative high throughput screen for delayed death inhibitors of the malarial parasite plastid, 96 hour incubation (AID 488745). Note: series mostly up to about 29 µM; nearly all actives have a fitted effect of over 70% in size. The procedure, abridged:
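Luciferase-expressing P. falciparum in erythrocytes (2% hematocrit, 0.1% parasitemia) incubated with compound for 96 h at 37 C, 5% CO2, in RPMI 1640 with 0.5% Albumax. Growth inhibition read as decreased luminescence.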

Test [3] in a line: Quantitative high throughput screen for delayed death inhibitors of the malarial parasite plastid, 48 hour incubation (AID 488752). Note: nearly all actives have a fitted effect of over 65% in size. The procedure, abridged:
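Erythrocytes infected with firefly luciferase-expressing P. falciparum (2% hematocrit, 0.1% parasitemia) cultured with compound for 48 h at 37 C, 5% CO2, in RPMI 1640/0.5% Albumax. Growth inhibition read as loss of luminescence.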

The target of test [4] is M-phase phosphoprotein 8 (Homo sapiens) (UniProt Q99549). In words: qHTS Validation Assay for Inhibitors for MPP8 Chromodomain Interactions with Methylated Histone Tails (AID 488949). Note: potency is the fitted concentration of half-maximal effect; nearly all actives have a fitted effect of over 55% in size. The procedure, abridged: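 Chemiluminescent proximity assay: histidine-tag capture via nickel acceptor beads, biotin peptide via streptavidin donor beads. Protein and peptide each at 50 nM, pH 7.4, with 30 min incubations at room temperature for complex formation, compound exposure and bead binding.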

In test [5] the target is Transient receptor potential cation channel subfamily V member 1 (Homo sapiens) (UniProt Q8NER1). In words: HTS Assay for Compounds that Act as Enhancers of the Vanilloid Receptor 1 (AID 488979). A digest of the protocol: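 Calcium influx kinetics via Fluo-8 (480/520 nm) in TRPV1-expressing cells, 2000/well cultured overnight at 35.5C. Compound-alone read 3 min (agonist phase), followed by EC20 capsaicin challenge for 2 min (enhancer phase).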

Test [6] deals with Thyrotropin receptor (Homo sapiens) (UniProt P16473). In words: qHTS Assay for Antagonists of the Thyroid Stimulating Hormone Receptor (AID 488980). Note: series mostly up to about 58 µM. A digest of the protocol:
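Inhibition of TSH-stimulated cAMP accumulation was quantified by homogeneous time-resolved FRET in TSHR-transfected HEK293 cells. Agonist: TSH, 4 nM final (EC80).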

The target of test [7] is Tyrosyl-DNA phosphodiesterase 1 (Homo sapiens) (UniProt Q9NUW8). In words: Confirmation Assay for Inhibitors of Tyrosyl-DNA Phosphodiesterase (TDP1) (AID 489007). Note: potency is the fitted concentration of half-maximal effect; nearly all actives have a fitted effect of over 40% in size. Conditions: recombinant human TDP1 enzymatic activity, dose-response. A digest of the protocol: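 Recombinant human Tdp1 (1 nM final), expressed in E. coli, preincubated 15 min with compound. Then 15 nM 5'-biotin/3'-phosphotyrosine-FITC DNA substrate added for 5 min at room temperature. AlphaScreen beads (10 ug/ml) added for 10 min; cleavage gives signal loss.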

Molecules are shown by their SMILES. Results filed as inconclusive are left out. A call without a number means that no potency is given here. The source made the active and inactive calls. Calls come from the whole dose curve; as a rule, active = well fitted curve in the direction sought with a large enough effect; inconclusive = small, poorly fitted or top-dose-only effect, or another doubt; inactive = no such curve, though single readings can be large; an effect the other way counts as inactive or inconclusive.

Chain of ATP-dependent 6-phosphofructokinase (Trypanosoma brucei brucei) (O15648 whole entry, looked up): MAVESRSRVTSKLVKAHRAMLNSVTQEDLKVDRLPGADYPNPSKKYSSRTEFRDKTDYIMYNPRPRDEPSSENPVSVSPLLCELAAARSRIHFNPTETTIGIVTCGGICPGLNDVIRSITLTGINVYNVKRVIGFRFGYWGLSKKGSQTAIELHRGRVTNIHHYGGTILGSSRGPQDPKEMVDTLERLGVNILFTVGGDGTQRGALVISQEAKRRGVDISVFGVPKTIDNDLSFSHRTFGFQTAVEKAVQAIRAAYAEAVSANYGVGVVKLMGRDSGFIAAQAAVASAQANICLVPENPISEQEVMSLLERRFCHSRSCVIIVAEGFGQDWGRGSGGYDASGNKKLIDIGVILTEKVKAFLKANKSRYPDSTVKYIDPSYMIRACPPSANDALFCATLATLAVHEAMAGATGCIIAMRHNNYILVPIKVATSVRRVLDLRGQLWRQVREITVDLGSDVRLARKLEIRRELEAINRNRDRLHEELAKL
Chain of Tyrosyl-DNA phosphodiesterase 1 (Homo sapiens) (Q9NUW8 whole entry, looked up): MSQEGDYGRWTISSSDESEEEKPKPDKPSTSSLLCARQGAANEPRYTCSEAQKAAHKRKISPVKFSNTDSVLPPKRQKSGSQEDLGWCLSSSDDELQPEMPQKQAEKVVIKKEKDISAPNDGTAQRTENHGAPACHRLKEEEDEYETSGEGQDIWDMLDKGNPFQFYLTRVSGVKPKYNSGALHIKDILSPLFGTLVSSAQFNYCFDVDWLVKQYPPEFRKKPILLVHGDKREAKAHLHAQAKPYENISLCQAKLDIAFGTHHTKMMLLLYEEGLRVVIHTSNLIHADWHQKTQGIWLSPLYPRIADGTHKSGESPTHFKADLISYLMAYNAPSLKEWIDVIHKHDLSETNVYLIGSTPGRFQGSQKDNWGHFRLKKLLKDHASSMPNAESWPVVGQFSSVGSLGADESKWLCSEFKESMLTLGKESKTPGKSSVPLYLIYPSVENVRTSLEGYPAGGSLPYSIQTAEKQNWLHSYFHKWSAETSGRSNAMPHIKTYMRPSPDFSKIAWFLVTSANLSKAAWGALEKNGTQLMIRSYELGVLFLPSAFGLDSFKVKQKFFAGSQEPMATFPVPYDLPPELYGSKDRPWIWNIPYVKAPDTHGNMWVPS
Chain of Transient receptor potential cation channel subfamily V member 1 (Homo sapiens) (Q8NER1 whole entry, looked up): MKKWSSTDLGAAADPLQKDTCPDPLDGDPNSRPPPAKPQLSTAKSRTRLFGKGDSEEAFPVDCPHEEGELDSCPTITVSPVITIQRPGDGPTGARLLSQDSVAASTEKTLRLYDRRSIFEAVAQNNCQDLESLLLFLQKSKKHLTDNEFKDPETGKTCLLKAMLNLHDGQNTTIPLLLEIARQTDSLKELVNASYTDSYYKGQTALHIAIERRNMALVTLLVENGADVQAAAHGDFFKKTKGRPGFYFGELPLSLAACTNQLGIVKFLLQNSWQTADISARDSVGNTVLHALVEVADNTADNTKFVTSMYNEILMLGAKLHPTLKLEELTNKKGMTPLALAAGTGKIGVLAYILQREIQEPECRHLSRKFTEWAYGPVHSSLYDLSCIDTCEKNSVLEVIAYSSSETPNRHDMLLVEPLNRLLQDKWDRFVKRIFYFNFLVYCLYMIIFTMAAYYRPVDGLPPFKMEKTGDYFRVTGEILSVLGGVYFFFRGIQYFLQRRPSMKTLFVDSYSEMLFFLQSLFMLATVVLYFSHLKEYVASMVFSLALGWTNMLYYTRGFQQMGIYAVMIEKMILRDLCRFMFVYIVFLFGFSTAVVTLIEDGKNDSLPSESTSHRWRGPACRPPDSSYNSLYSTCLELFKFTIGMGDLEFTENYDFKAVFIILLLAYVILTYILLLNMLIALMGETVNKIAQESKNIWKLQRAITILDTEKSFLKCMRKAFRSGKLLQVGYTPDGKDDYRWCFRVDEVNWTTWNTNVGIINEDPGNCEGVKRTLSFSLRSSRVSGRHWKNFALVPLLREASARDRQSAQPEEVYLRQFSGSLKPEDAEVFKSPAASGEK
Chain of Thyrotropin receptor (Homo sapiens) (P16473 whole entry, looked up): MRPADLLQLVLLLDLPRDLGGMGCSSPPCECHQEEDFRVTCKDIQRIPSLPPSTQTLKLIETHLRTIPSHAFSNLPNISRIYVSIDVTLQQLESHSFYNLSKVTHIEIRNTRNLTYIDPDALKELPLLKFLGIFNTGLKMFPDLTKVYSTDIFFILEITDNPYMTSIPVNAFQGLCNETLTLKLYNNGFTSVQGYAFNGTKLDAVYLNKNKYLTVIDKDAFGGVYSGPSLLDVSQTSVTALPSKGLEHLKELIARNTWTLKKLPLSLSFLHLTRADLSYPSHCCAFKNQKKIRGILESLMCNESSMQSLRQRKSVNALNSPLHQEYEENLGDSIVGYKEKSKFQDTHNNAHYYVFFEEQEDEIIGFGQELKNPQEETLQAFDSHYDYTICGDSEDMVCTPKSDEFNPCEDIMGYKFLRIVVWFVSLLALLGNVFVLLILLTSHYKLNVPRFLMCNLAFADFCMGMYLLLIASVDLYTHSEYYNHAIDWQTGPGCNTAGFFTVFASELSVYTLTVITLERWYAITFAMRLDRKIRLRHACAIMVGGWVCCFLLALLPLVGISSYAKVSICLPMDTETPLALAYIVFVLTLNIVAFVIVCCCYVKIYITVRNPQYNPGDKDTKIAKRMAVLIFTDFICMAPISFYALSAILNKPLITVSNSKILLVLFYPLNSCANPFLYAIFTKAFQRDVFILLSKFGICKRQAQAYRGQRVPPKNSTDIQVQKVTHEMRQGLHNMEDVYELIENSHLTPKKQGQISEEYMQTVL
Chain of M-phase phosphoprotein 8 (Homo sapiens) (Q99549 whole entry, looked up): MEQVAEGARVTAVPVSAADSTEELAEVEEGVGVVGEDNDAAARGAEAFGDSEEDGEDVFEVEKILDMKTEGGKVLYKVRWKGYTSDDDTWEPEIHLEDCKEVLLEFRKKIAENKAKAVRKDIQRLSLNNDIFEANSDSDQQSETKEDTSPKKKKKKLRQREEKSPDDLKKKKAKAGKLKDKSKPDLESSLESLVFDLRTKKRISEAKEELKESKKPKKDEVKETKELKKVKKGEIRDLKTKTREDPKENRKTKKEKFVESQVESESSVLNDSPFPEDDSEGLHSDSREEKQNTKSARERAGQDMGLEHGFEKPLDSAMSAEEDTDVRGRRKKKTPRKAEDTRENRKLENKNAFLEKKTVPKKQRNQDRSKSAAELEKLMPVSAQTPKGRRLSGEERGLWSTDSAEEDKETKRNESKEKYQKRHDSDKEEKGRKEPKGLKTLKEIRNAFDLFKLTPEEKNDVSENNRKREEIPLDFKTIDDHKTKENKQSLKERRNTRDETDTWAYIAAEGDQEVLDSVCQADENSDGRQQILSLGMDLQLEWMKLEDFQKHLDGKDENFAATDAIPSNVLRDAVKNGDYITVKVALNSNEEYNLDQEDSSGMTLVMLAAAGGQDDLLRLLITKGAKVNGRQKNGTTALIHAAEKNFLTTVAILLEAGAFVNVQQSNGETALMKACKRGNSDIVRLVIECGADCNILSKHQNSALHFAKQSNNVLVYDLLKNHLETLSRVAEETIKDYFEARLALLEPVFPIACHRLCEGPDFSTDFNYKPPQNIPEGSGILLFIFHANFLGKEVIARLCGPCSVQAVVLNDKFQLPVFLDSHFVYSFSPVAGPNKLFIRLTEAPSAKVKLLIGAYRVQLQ

Turning to `CCCCCCCCCCCCCC(=O)OC(C)C`, the Potency entry in test [1] is “inactive”.

Regarding `COc1cc(O)c(C(=O)c2ccccc2)cc1S(=O)(=O)O`, in test [1], the Potency entry is “inactive”.

Turning to `Nc1ccc(S(=O)(=O)Nc2cnc3ccccc3n2)cc1`, in test [1], the Potency entry was “inactive”.

Consider `CCCCCCCC/C=C\CCCCCCCCN`, for which the Potency result in test [1] was “inactive”.

`CN1CCC[C@@H]1CCO[C@](C)(c1ccccc1)c1ccc(Cl)cc1`: in test [1], the Potency entry was “inactive”.

In the case of `CC(=O)OCC1=C(C(=O)O)N2C(=O)[C@@H](NC(=O)CSc3ccncc3)[C@H]2SC1`, the call in test [2], in test [3], in test [5] and in test [6] was inactive. The Potency in test [4] was 31.6 µM (active); in test [7] it was 2 µM (active).

Turning to `CN1CCc2cccc3c2[C@H]1Cc1ccc(O)c(O)c1-3`, in test [1], the Potency is 12.6 µM (active).

On to `CN1CCN(CCC(=O)N2c3ccccc3Sc3ccc(C(F)(F)F)cc32)CC1`, for which, in test [1], the Potency result is “inactive”.

`O=C(CCCN1CC=C(n2c(=O)[nH]c3ccccc32)CC1)c1ccc(F)cc1`: the Potency entry in test [1] was “inactive”.

On to `CC(C)[N+](C)(C)CC(O)COc1cccc2ccccc12` (centres undefined), for which the Potency result in test [1] was “inactive”.

Consider `CCCCC(CC)COC(=O)c1ccc(N(C)C)cc1` (centres undefined), for which, in test [1], the Potency entry is “inactive”.

As to `COc1ccc(CCN(C)CCCN2CCc3cc(OC)c(OC)cc3CC2=O)cc1OC`, the Potency entry in test [1] was “inactive”.

Take `C#C[C@]1(O)CC[C@H]2[C@@H]3CCC4=Cc5oncc5C[C@]4(C)[C@H]3CC[C@@]21C`: the Potency result in test [1] was “inactive”.

As to `CC(C)(C)NC[C@H](O)COc1cccc2c1CCCC2=O`, the Potency result in test [1] was “inactive”.

Consider `O=C(O)CCC(=O)Nc1ccc(S(=O)(=O)Nc2nccs2)cc1`, for which the Potency result in test [1] is “inactive”.

Regarding `C#C[C@]1(O)CC[C@H]2[C@@H]3CCc4cc(OC)ccc4[C@H]3CC[C@@]21C`, the Potency entry in test [1] was “inactive”.

On to `c1ccc(-c2nc[nH]c2-c2ccccc2)cc1`, for which the Potency entry in test [1] is “inactive”.

In the case of `Cc1cc2c(OCC(CNC(C)(C)C)OC(=O)c3ccccc3)cccc2[nH]1` (centres undefined), in test [1], the Potency entry was “inactive”.

Turning to `CCCCCCCCCCCCCC[N+](C)(C)Cc1ccccc1`, the Potency entry in test [1] is “inactive”.

For `C=C[C@@]1(C)CC(=O)[C@]2(O)[C@@]3(C)[C@@H](O)CCC(C)(C)[C@@H]3[C@H](O)[C@H](OC(C)=O)[C@@]2(C)O1`, the Potency entry in test [1] is “inactive”.

For the compound `COc1cc(C(=O)NCc2ccc(OCCN(C)C)cc2)cc(OC)c1OC`, the Potency result in test [1] is “inactive”.

`CNCCCCOc1ccccc1Cc1ccccc1`: the Potency entry in test [1] was “inactive”.

On to `CCOc1ccccc1OCCN[C@H](C)Cc1ccc(OC)c(S(N)(=O)=O)c1`, for which the Potency entry in test [1] is “inactive”.

Consider `NS(=O)(=O)c1ccc(Cl)c(S(N)(=O)=O)c1`, for which the Potency result in test [1] was “inactive”.

Take `c1ccc(CC2=NCCN2)cc1`: the Potency result in test [1] was “inactive”.

On to `CNCCc1ccccn1`, for which, in test [1], the Potency result is “inactive”.

On to `CC(=O)OC[C@H]1O[C@@H](n2ncc(=O)[nH]c2=O)[C@H](OC(C)=O)[C@@H]1OC(C)=O`, for which the Potency result in test [1] is “inactive”.

`COc1cc(C(=S)N2CCOCC2)ccc1O`: in test [1], the Potency result is “inactive”.

In the case of `CCCCC(CC)COC(=O)/C=C/c1ccc(OC)cc1` (centres undefined), the Potency result in test [1] is “inactive”.

As for `NCc1ccccc1Sc1ccccc1CO`, the Potency result in test [1] is “inactive”.

Take `NCCNC(=O)c1ccc(Cl)cn1`: in test [1], the Potency result was “inactive”.

Consider `C[N+]1(C)CCC(=C(c2ccccc2)c2ccccc2)CC1`, for which, in test [1], the Potency entry was “inactive”.

Turning to `Clc1cccc(C(c2ccc3nc[nH]c3c2)n2ccnc2)c1` (centres undefined), the Potency result in test [1] is “inactive”.

On to `O=c1[nH]c(=O)n([C@H]2C[C@H](O)[C@@H](CO)O2)cc1F`, for which the Potency entry in test [1] was “inactive”.
